HER2 expr 66K – inhibitors of human Her2 kinase expression | P04626 | SKBR-3 HER2 protein level, AlphaScreen, 18-24 h; hits give low values | HER2 level % of control, % at 10 µM | hit rate 0.69% among 65,000;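 active = HER2 level under 5% of the carrier-only control; inconclusive = no clear call, values can overlap the other calls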;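 note: 100% = DMSO carrier and 0% = 500 nM PU-H71 HSP90 inhibitor; lower value means stronger loss of Her2 protein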
Target sequence (P04626 whole entry, looked up): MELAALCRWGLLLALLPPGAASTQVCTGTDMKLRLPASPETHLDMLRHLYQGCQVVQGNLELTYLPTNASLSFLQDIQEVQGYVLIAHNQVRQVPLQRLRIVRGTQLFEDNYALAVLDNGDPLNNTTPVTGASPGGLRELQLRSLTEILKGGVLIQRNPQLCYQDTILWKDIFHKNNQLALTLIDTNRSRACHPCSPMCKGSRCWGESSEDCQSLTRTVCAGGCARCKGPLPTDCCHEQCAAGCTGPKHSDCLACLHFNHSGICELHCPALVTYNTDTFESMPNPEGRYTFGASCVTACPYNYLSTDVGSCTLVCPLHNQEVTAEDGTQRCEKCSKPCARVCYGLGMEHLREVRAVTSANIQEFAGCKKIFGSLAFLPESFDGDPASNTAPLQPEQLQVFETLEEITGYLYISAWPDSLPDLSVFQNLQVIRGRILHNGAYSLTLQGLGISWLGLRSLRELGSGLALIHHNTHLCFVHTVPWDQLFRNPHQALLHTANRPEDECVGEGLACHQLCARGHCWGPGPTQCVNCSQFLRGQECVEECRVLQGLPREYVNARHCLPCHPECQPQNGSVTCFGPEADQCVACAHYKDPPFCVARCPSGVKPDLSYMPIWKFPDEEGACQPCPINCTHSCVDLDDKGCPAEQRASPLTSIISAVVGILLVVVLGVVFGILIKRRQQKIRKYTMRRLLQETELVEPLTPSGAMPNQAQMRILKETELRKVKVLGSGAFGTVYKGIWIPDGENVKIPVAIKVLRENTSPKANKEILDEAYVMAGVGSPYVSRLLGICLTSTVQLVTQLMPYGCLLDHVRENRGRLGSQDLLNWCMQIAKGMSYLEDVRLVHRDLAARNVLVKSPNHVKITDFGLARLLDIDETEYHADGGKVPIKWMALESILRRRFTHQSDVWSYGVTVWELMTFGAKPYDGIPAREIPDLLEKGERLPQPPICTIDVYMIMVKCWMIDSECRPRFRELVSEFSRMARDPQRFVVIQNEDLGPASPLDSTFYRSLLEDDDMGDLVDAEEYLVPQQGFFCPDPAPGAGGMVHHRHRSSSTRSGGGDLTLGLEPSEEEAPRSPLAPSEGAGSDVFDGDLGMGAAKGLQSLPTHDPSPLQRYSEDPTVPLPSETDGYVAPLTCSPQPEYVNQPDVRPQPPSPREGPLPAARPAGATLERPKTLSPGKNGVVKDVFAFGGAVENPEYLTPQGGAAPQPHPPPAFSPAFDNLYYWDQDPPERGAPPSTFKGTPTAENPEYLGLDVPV
Jurkat viability – reduces viability or proliferation of Jurkat cells | Jurkat E6.1 viability, ATP luminescence, 48 h | inhibition, % at 4 µM | hit rate 1.2% among 56,000;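 active = inhibition above the mean inhibition of all tested compounds plus 3 SD, cut at about 28% in these data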
SK-BR-3 tox 24h – SK-BR-3 proliferation inhibitors. SK-BR-3 viability, CellTiter-Glo ATP luminescence, 24 h; hits give low values. viability, % at 10 µM. hit rate 0.47% among 41,000. AID 847;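 active = viability at or below the median of all test compounds minus 3 SD, in both replicates if run twice, cut at about 45% in these data; inconclusive = duplicate replicates that disagree with each other; inactive = viability above that cutoff in every replicate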;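 note: 100% = median untreated cell wells and 0% = median positive control drug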
* marks the source's active call; other numbers are inactive results. The list is not random: actives were taken first. Their share in the collection is about 1.9%.

How did COCCN(CCOC)S(=O)(=O)c1ccc(C(=O)Nc2nc(C)c(C(C)=O)s2)cc1 do in these assays?
HER2 expr 66K: 106.7; Jurkat viability: 1.2; SK-BR-3 tox 24h: 96.0

Results for Cc1ccc(S(=O)c2ccc(C)cc2)cc1 ?
HER2 expr 66K: 141.1; Jurkat viability: -1.1

How did COc1ccc2c(=O)c3c(=O)n(Cc4ccco4)c(-c4ccc(C)cc4)nc3oc2c1 do in these assays?
HER2 expr 66K: 4.8*; Jurkat viability: -1.0; SK-BR-3 tox 24h: 81.3

How did CCOC(=O)c1ccc(Oc2cc(C)nc(SC)n2)cc1 do in these assays?
HER2 expr 66K: 45.6; Jurkat viability: 75.1*

Results for CN(C)c1ccc(-c2nn3c(C4CCCCC4)nnc3s2)cc1 ?
HER2 expr 66K: 83.8; Jurkat viability: 3.0; SK-BR-3 tox 24h: 97.8

What do the screens show for `CC1CN(C(=O)c2cccs2)CCN1C(=O)c1cccs1` (stereo unspecified)?
HER2 expr 66K: 88.6; Jurkat viability: -6.8; SK-BR-3 tox 24h: 86.7

What do the screens show for `Cc1noc(C)c1CSc1nnc2sc3ccccc3n12`?
HER2 expr 66K: 121.7; Jurkat viability: -1.4

What do the screens show for `Cc1ccc2oc(=O)c3cnn(CC(=O)NC4CCCCC4C)c3c2c1` (stereo unspecified)?
HER2 expr 66K: 93.2; Jurkat viability: 0.3

Results for CCOC(=O)Cn1nnc(-c2cccc(OC)c2)n1 ?
HER2 expr 66K: 113.7; Jurkat viability: -6.2; SK-BR-3 tox 24h: 105.7

Results for CCN(CC)C(=O)C1=C(C)Nc2nnnn2C1c1cccnc1 (stereo unspecified) ?
HER2 expr 66K: 62.0; Jurkat viability: 1.9; SK-BR-3 tox 24h: 100.8

How did CCn1cnc2scc(-c3ccccc3)c2c1=O do in these assays?
HER2 expr 66K: 99.2; Jurkat viability: 3.7; SK-BR-3 tox 24h: 93.7

How did COc1ccc(-c2cc(N)n(S(=O)(=O)c3c(F)c(F)c(F)c(F)c3F)n2)cc1OC do in these assays?
HER2 expr 66K: -12.7*; Jurkat viability: 88.2*

How did O=C(Cc1coc2ccc3ccccc3c12)N1CCN(c2ncccn2)CC1 do in these assays?
HER2 expr 66K: 92.8; Jurkat viability: 1.9

Results for O=C(CSc1nnc(Cn2nnc3ccccc32)o1)N(Cc1ccc(F)cc1)c1ccccc1 ?
HER2 expr 66K: 69.6; Jurkat viability: 97.8*; SK-BR-3 tox 24h: 80.9

How did Cc1cccc(OCC(=O)Nc2cc(C)ccc2O)c1 do in these assays?
HER2 expr 66K: 51.9; Jurkat viability: 55.2*; SK-BR-3 tox 24h: 93.7

How did O=C1c2cccc3cccc(c23)C(=O)N1c1nncs1 do in these assays?
HER2 expr 66K: -28.5*; Jurkat viability: -4.2; SK-BR-3 tox 24h: 85.4

What do the screens show for `Cc1nc(SCC(C)C)[nH]c(=O)c1Cc1ccccc1`?
HER2 expr 66K: 77.7; Jurkat viability: 0.9; SK-BR-3 tox 24h: 91.0

Results for CCN(Cc1ccccc1)S(=O)(=O)c1ccc(C(=O)Nc2nnc(C3CC3)o2)cc1 ?
HER2 expr 66K: 81.1; Jurkat viability: 101.0*

Results for COc1ccc(NC(=O)CCS(=O)(=O)c2ccc(OC)cc2)cc1 ?
HER2 expr 66K: 182.5; SK-BR-3 tox 24h: 115.0

What do the screens show for `Cn1c(Cn2c(=O)sc3ccccc32)nnc1SCc1ccccc1`?
HER2 expr 66K: 95.1; Jurkat viability: 1.7

How did CCC(NS(=O)(=O)c1ccc(C)cc1)C(=O)Nc1ccc(NC(C)=O)cc1 (stereo unspecified) do in these assays?
HER2 expr 66K: 114.4; Jurkat viability: -3.3; SK-BR-3 tox 24h: 95.6

Results for COc1ccc(Nc2cc(C)nc3ncnn23)c(OC)c1 ?
HER2 expr 66K: 104.1; Jurkat viability: -8.6

How did CCNC(=O)c1ccccc1NC(=O)c1cccc(S(=O)(=O)N2CCC(C)CC2)c1 do in these assays?
HER2 expr 66K: 95.2; Jurkat viability: 9.1; SK-BR-3 tox 24h: 56.8

Results for COc1cccc(C2=NOC(C(=O)NCc3ccc(F)cc3)C2)c1 (stereo unspecified) ?
HER2 expr 66K: 89.2; Jurkat viability: -5.4

How did CS(=O)(=O)N1CCc2cc(S(=O)(=O)Nc3ccc4c(c3)OCCO4)ccc21 do in these assays?
HER2 expr 66K: 90.4; Jurkat viability: 27.7*

How did CCOC(=O)c1ccc(Oc2nc(SC)nc(N(C)C)n2)cc1 do in these assays?
HER2 expr 66K: 101.3; Jurkat viability: 3.8

How did COC(=O)CSc1nc(N)c(C#N)c(C(C)C)c1C#N do in these assays?
HER2 expr 66K: 110.7; Jurkat viability: -2.8; SK-BR-3 tox 24h: 96.1

What do the screens show for `CCc1nnc(NC(=O)c2ccncc2)s1`?
HER2 expr 66K: 96.8; Jurkat viability: 4.6; SK-BR-3 tox 24h: 75.3

How did O=C(OCC1COc2ccccc2O1)c1c(F)cccc1F (stereo unspecified) do in these assays?
HER2 expr 66K: 167.2; SK-BR-3 tox 24h: 133.8

Results for COc1ccc(-c2[nH]c(-c3cccc(OC)c3)nc2SCC(=O)NCc2ccco2)cc1 ?
HER2 expr 66K: 94.0; Jurkat viability: -2.7

How did COc1ccc(-n2nnnc2SCC(=O)c2cccc(OC)c2)cc1 do in these assays?
HER2 expr 66K: 84.0; Jurkat viability: -2.5; SK-BR-3 tox 24h: 69.6

Results for O=C(CSc1nnnn1-c1ccccc1)Nc1ccc(Cl)cc1 ?
HER2 expr 66K: 114.9; Jurkat viability: 3.7; SK-BR-3 tox 24h: 106.0

How did COc1ccc(S(=O)(=O)N2CCC(C(=O)Nc3ccccc3C)CC2)c2cccnc12 do in these assays?
HER2 expr 66K: 97.6; Jurkat viability: 6.5; SK-BR-3 tox 24h: 88.0

How did Cc1ccc(C)c(N2CCN(C(=O)c3ccc(CS(=O)(=O)c4ccccc4C)o3)CC2)c1 do in these assays?
HER2 expr 66K: 114.9; Jurkat viability: 39.8*

What do the screens show for `Cn1c(=O)oc2cc(S(=O)(=O)N3CCCc4ccccc43)ccc21`?
HER2 expr 66K: 35.4; Jurkat viability: 91.4*

Results for COc1ccc(NS(=O)(=O)c2cc(C)ccc2C)cc1 ?
HER2 expr 66K: 123.3; Jurkat viability: 73.5*

How did Cc1nc2ccccc2n1CC(=O)NCc1ccccc1 do in these assays?
HER2 expr 66K: 127.7; Jurkat viability: 41.4*; SK-BR-3 tox 24h: 113.4

What do the screens show for `CCOc1ccc(N2CC(=O)N/C2=N\c2nc(C)cc(C)n2)cc1`?
HER2 expr 66K: 77.8; Jurkat viability: -6.0; SK-BR-3 tox 24h: 76.2

How did CN(C)c1ccc(NC(=O)CSc2nc3ccccc3c(=O)n2C2CCCCC2)cc1 do in these assays?
HER2 expr 66K: 112.8; Jurkat viability: -5.2

Results for CC(=O)N1C(=O)c2cccc3cccc(c23)C(=O)N1C(C)=O ?
HER2 expr 66K: 158.9; SK-BR-3 tox 24h: 128.2

What do the screens show for `COc1ccccc1S(=O)(=O)Cc1ccc(C(=O)N2CCN(c3cccc(Cl)c3)CC2)o1`?
HER2 expr 66K: 57.6; Jurkat viability: 80.8*

What do the screens show for `Cc1ccc2c(c1)[nH]c1c(N3CCN(Cc4ccc5c(c4)OCO5)CC3)ncnc12`?
HER2 expr 66K: 66.4; Jurkat viability: 9.5; SK-BR-3 tox 24h: 81.6

How did Nc1c(S(=O)(=O)c2ccccc2)c2nc3ccccc3nc2n1/N=C/c1cccc(O)c1 do in these assays?
HER2 expr 66K: -27.5*; Jurkat viability: -5.2; SK-BR-3 tox 24h: 94.1

Results for CC1CCc2c(sc3ncnc(N4CCOCC4)c23)C1 (stereo unspecified) ?
HER2 expr 66K: -29.4*; SK-BR-3 tox 24h: 95.1

How did CCc1nnc(NC(=O)c2cccc(C(=O)Nc3nnc(CC)s3)n2)s1 do in these assays?
HER2 expr 66K: 30.2; Jurkat viability: 19.6; SK-BR-3 tox 24h: 42.3*

Source: PubChem BioAssay
